tim10-1 inh – growth inhibitors of tim10-1 mutant yeast, primary screen, luminescence, uHTS; S. cerevisiae tim10-1 ts strain growth, BacTiter-Glo, 24 h; inhibition, % at 20 µM; actives 2.2% (n = 330,000);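 active = inhibition of at least 40%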;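 note: mutant grown at 25 °C; 0% = DMSO wells with yeast and 100% = wells holding no yeast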
tim23-1 inh – growth inhibitors of tim23-1 mutant yeast, primary screen, luminescence, uHTS | S. cerevisiae tim23-1 growth, BacTiter-Glo luminescence, 24 h | inhibition, % at 20 µM | actives 1.3% (n = 330,000);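 active = growth inhibition of the mutant yeast at or above 50%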;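 note: temperature-sensitive mutant grown at 25 °C; plate controls were DMSO-treated mutant yeast for no effect and medium wells lacking yeast for full effect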
SKKanGAS inh – S. pyogenes SKKanGAS growth inhibitors in kanamycin, primary screen, streptokinase expression inhibitor project, SKKanGAS strain, BacTiter-Glo luminescence. inhibition, % at 7.5 µM. actives 1.3% (n = 300,000). 6 h;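 active = mean replicate score, as percent of positive control median, at least 50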;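 note: strain carries kanamycin resistance gene driven by streptokinase promoter and grows in 40 µg/ml kanamycin; loss of luminescence reflects streptokinase promoter inhibition or plain growth inhibition; 0% = median of DMSO wells and 100% = positive control at its reference dose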
NALP3 yeast inh – NALP3 inflammasome inhibitors in reconstituted yeast, primary screen, luminescence, uHTS; AID 2825, 2010; actives 0.39% (n = 330,000); inhibition, % at 10 µM; Yeast reconstituted NLRP3/ASC/caspase-1, beta-gal luminescence, 24 h;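 active = inhibition of 50% or more; inactive = inhibition below 50%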;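 note: plate controls were induced DMSO wells for no effect and uninduced yeast grown without galactose for full effect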
TIM10 inh – growth inhibitors of isogenic TIM10 control yeast, primary screen, counter-screen for tim10-1 yeast inhibitor project, luminescence, uHTS | S. cerevisiae TIM10 strain growth, BacTiter-Glo luminescence, 24 h | inhibition, % at 10 µM | actives 1.4% (n = 330,000) | AID 463195, 2010;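 active = inhibition of 40% or more at the single tested concentration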;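 note: wild-type TIM10 isogenic control strain grown at permissive 25 °C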
PfHsp90 set2 – growth inhibition of PfHsp90-expressing yeast, primary screen, antimalarial PfHsp90 inhibitor project, S. cerevisiae, BacTiter-Glo luminescence, single point, set 2; inhibition, % at 9.4 µM; AID 504621, 2011; actives 0.32% (n = 310,000); BacTiter-Glo ATP, 48 h; yeast lacking PDR1 and PDR3 efflux regulators;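 active = every replicate shows inhibition above about 80%, whatever the replicate mean, limit read from the data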;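 note: 0% = DMSO neutral controls and 100% = 20 µM radicicol positive controls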
NALP3 yeast conf – NALP3 inhibitors retested in yeast, confirmation, luminescence, single concentration; shares compounds with NALP3 yeast inh; inhibition, % at 10 µM; yeast expressing human NALP3; AID 435006, 2010; actives 81% (n = 1,300); in the data active = inhibition above about 48%
Casp1 ASC ctr – CASP1-PYCARD signaling inhibition in yeast, confirmatory test, counterassay for NLRP3 inhibitor program, one-dose; shares compounds with NALP3 yeast inh; yeast expressing Caspase-1-ASC, luminescence counter screen; actives 66% (n = 1,000); inhibition, % at 10 µM; AID 488784, 2010
NALP3 yeast rt – NALP3 inhibitors in yeast, repeat test, confirmation, luminescence, single concentration, retest | shares compounds with NALP3 yeast inh | yeast expressing human NALP3, luminescence read-out | inhibition, % at 10 µM | actives 53% (n = 1,000) | AID 488794, 2010
* hit, by the source's call; nt = no result given. The list is not random: actives were taken first. Their share in the collection is about 4.6%. Cut-off read from the data, not from the text of the source, unless noted: active = inhibition above about 50%; inactive = the rest.

SMILES | tim10-1 inh | tim23-1 inh | SKKanGAS inh | NALP3 yeast inh | TIM10 inh | PfHsp90 set2 | NALP3 yeast conf | Casp1 ASC ctr | NALP3 yeast rt
COc1cc(/C=C2\C(=O)ON=C2c2ccc(Cl)cc2)ccc1O | 24.9 | 39.1 | -2.7 | -3.5 | 12.1 | nt | nt | nt | nt
Cc1ccc(OCc2cc(C(=O)NC(C)Cc3cccc(C)n3)no2)cn1 (configuration not stated) | 17.2 | 13.6 | 16.2 | -1.3 | 1.0 | -13.4 | nt | nt | nt
COc1ccc(CNCC(O)COc2ccc(C(C)(C)c3ccccc3)cc2)cc1 (configuration not stated) | -7.5 | 38.3 | 5.1 | 52.8* | -11.5 | 11.7 | 76.0* | nt | nt
COc1cccc(NC(=O)c2ccc(OC(F)(F)F)cc2)c1 | 3.6 | 14.9 | 8.1 | 50.2* | 15.5 | 17.7 | 63.2* | 40.7 | 19.2
CCC(C)[C@H]1CN=C(N)N1CCc1cccc(F)c1 (some centres not stated) | -13.4 | -7.6 | 4.3 | 14.4 | -8.3 | 31.5 | nt | nt | nt
Cc1ccc(C(=O)NNc2ncnc3c2cnn3C)cc1 | -0.4 | 10.3 | 2.9 | 0.0 | 10.0 | 4.9 | nt | nt | nt
C=CCN=Cc1sc2ccc(OCC)cc2c1O | 30.0 | 15.4 | -3.6 | 17.8 | 24.1 | nt | nt | nt | nt
CCOc1ccccc1N(CC)C(=O)c1nn(C)c2c1CSc1ccccc1-2 | 38.3 | 39.0 | -1.0 | 1.4 | 15.6 | 21.2 | nt | nt | nt
O=C(COc1ccc(Br)cc1Cl)NC1CCCCC1 | -0.5 | 10.6 | 2.6 | 53.3* | -39.5 | 2.7 | 3.8 | nt | nt
CCN=C1SC(CC(=O)Nc2sc(C)c(C)c2C(=O)OC)C(=O)N1CC (configuration not stated) | -0.3 | -0.4 | 6.3 | 55.6* | -7.7 | 22.7 | 64.3* | 63.5* | 52.2*
C/C(=N\NC(=O)c1ccc(NS(=O)(=O)c2cccs2)cc1)c1ccc2c(c1)OCO2 | -4.0 | 17.3 | 5.9 | 10.2 | 6.4 | -22.0 | nt | nt | nt
Nc1ccccc1SC1CC(=O)N(Cc2ccccc2)C1=O (configuration not stated) | 5.7 | 15.8 | 3.1 | 11.0 | -1.3 | -35.6 | nt | nt | nt
Cc1ccc(C(=O)NC(=S)NNC(=O)c2ccccc2O)cc1 | 6.3 | 14.3 | 102.1* | 53.2* | 24.4 | 16.3 | 56.0* | 34.5 | 16.8
COc1ccc(C(C[N+](=O)[O-])c2c(C)[nH]c3ccccc23)cc1OC (configuration not stated) | 35.2 | 30.6 | -1.1 | 27.8 | 18.5 | 0.8 | nt | nt | nt
Fc1ccccc1CSc1nnc(-c2cnccn2)n1Cc1ccco1 | 22.3 | 26.5 | -9.2 | -133.3 | 28.5 | -40.9 | -33.4 | nt | nt
COc1ccccc1NC(=O)c1ccccc1C(=O)Nc1ccccc1OC | 22.4 | 30.9 | -2.8 | 14.9 | 12.4 | -7.2 | nt | nt | nt
COc1cc(-c2cc(-c3nnco3)c3ccccc3n2)cc(OC)c1OC | 13.7 | 26.8 | 3.9 | 6.2 | 5.9 | nt | nt | nt | nt
COc1ccc(-c2ccc(S(=O)(=O)N3CCCC3)cc2)cc1 | -11.8 | 27.6 | 3.1 | 52.8* | 11.9 | -1.2 | 47.1 | 54.5* | 44.4
CN=c1sc2c(n1C)C(=O)c1ccccc1C2=O | nt | nt | nt | nt | nt | -101.5 | nt | nt | nt
O=C(NC(=S)NNC(=O)c1ccccc1O)c1ccc(F)cc1 | -6.3 | 41.9 | 80.9* | 50.4* | 26.6 | 43.2 | 66.8* | 46.6 | 52.1*
CCOc1cc(C=O)ccc1OCCSc1ccc(C)cc1 | 0.0 | 16.5 | 0.8 | 65.3* | -3.1 | -10.4 | 69.5* | 65.2* | 39.4
COC(=O)c1ccccc1NC(=O)C1CCCN(S(=O)(=O)c2ccc(OC)cc2)C1 (configuration not stated) | 25.9 | 39.7 | -11.9 | 64.2* | -16.4 | 18.1 | 76.8* | 62.6* | 60.4*
O=C1NC(=O)c2c(Br)c(Br)c(Br)c(Br)c21 | nt | nt | nt | nt | nt | -7.7 | nt | nt | nt
CC1CCCN(C(=O)c2nn(C)c3c2CS(=O)(=O)c2ccccc2-3)C1 (configuration not stated) | 8.5 | 7.2 | 8.5 | 0.2 | 2.5 | -2.0 | nt | nt | nt
C=CCc1c(C)nc(C)nc1N/N=C/c1ccccc1O | 13.0 | 37.6 | -5.3 | 55.5* | 35.1 | 51.0 | 56.7* | 37.8 | 54.5*
SMILES | tim10-1 inh | tim23-1 inh | SKKanGAS inh | NALP3 yeast inh | TIM10 inh | PfHsp90 set2 | NALP3 yeast conf | Casp1 ASC ctr | NALP3 yeast rt
CSCCC(NS(=O)(=O)c1ccccc1F)C(=O)NC(C)c1ccccc1 (configuration not stated) | 12.5 | -6.1 | -12.2 | -3.2 | 5.3 | -9.3 | nt | nt | nt
Cc1ccc(CN2CCSc3sccc3C2=O)cc1 | -14.9 | 16.1 | 14.4 | 81.2* | -24.6 | 20.2 | 74.3* | 89.3* | 77.4*
O=C1c2ccsc2SCCN1Cc1ccc(F)cc1 | 23.9 | 6.4 | 9.6 | 65.3* | -6.9 | 32.2 | 71.8* | 63.2* | 33.5
CC(=O)c1cnc2nc(SCc3ccc(Cl)cc3)nn2c1C | -10.5 | 44.6 | 2.4 | 52.8* | -13.2 | -0.1 | 71.3* | 64.3* | 50.5*
O=C1CC(N2CCN(c3ccc(Cl)cc3)CC2)C(=O)N1c1ccccc1 (configuration not stated) | -11.7 | 10.7 | 3.5 | 19.7 | -8.7 | 8.3 | nt | nt | nt
CCCCCCCCNc1ncnc2ccccc12 | -27.4 | 20.2 | -2.2 | 81.6* | 12.9 | -3.3 | 76.3* | 79.8* | 78.8*
CCc1nc(Nc2cc(OC)ccc2OC)c2oc3ccccc3c2n1 | 6.3 | 4.7 | -10.2 | 18.0 | 19.5 | -5.3 | nt | nt | nt
O=C(Nc1ccc(Nc2ccccc2)cc1)C(Cl)(Cl)Cl | -52.7 | 43.0 | 5.7 | 60.7* | 28.9 | 11.8 | 68.0* | nt | nt
COc1ccc(S(=O)(=O)N2CCN(c3nc(C)cc(C)n3)CC2)cc1 | 33.1 | 33.6 | 0.4 | 53.2* | 5.3 | -23.1 | 64.8* | 63.4* | 57.5*
O=C(COc1coc(CN2CCN(c3ccccc3F)CC2)cc1=O)NC1CCCC1 | -4.4 | -6.5 | -12.3 | 17.0 | 2.5 | 4.1 | nt | nt | nt
Cc1ccc(C(=O)NNC(=S)NC(=O)c2ccc(Cl)cc2Cl)cc1 | -5.0 | -12.0 | 97.7* | 51.0* | 6.1 | -3.7 | 65.7* | 50.5* | 48.6
O=[N+]([O-])c1cccnc1S(=O)(=O)c1ccccc1 | 22.3 | 9.2 | 4.5 | 57.7* | -5.4 | 9.5 | 63.1* | 50.3* | 38.8
O=C(COc1ccc(Br)cc1Br)NC1CCCC1 | -12.8 | -2.2 | 11.0 | 61.9* | -19.8 | -4.9 | 56.4* | 53.4* | 46.8

Assay outcomes: PubChem, several laboratories
